Bioassay records from PubChem.
Only some compounds are listed: those with a hit (about 3.2% of all), similar ones and a draw of the others.
Vaccinia Venus – inhibitors of vaccinia virus (Venus reporter) | Vaccinia virus Venus reporter expression, fluorescence | Potency, µM (top dose mostly 36.5 µM), inactives show top-dose activity change, negative = inhibition, hits mostly inhibitors | hit rate 0.46% among 330,000; calls by dose curve; tested in A549 cells; further: nearly all actives have a fitted effect of over 30% in size
VACV mCherry inh – inhibitors of vaccinia virus infection (mCherry reporter signal). Vaccinia virus mCherry reporter infection, fluorescence. Potency, µM (doses to about 36.5 µM), for inactives: at the highest dose activity change, negative = inhibition, hits mostly inhibitors. hit rate 0.63% among 310,000. AID 720579; calls by dose curve; tested in A549 cells; further: nearly all actives have a fitted effect of over 35% in size
Lassa entry inh – Lassa virus entry inhibition. Lassa virus pseudotype entry inhibition, cell reporter. Potency, µM (doses to about 37.9 µM), inactives show at the highest dose activity change, negative = inhibition, usual class: inhibitors. hit rate 1.2% among 300,000. AID 540256; calls by dose curve; tested in HEK293 cells; further: nearly all actives have a fitted effect of over 50% in size
FMDV inh – blocks foot and mouth disease virus. hit rate 1.2% among 410,000. AID 1159524. Potency, µM (doses to about 57.9 µM), for the others: at the highest dose activity change, negative = inhibition, actives largely listed as inhibitors. FMDV antiviral cell-based qHTS; calls by dose curve; tested in HEK293T cells; further: read-out not given here; nearly all actives have a fitted effect of over 45% in size
MARV entry inh – Marburg virus entry inhibition. Marburg virus pseudotyped entry inhibition, cell reporter. Potency, µM (highest dose often 37.8 µM), inactives show at the highest dose activity change, negative = inhibition, most hits filed as inhibitors. hit rate 1.8% among 300,000. AID 540276; calls by dose curve; tested in HEK293 cells
An asterisk follows results filed as active; [ ] = remark or other dose. On the % scale 0 is the no-effect control and ±100 the full control effect; potency means the concentration at half of the fitted maximal effect.

How did O=c1c2ccccc2cnn1-c1ccc2ccccc2c1 do in these assays?
Lassa entry inh: 10µM*; FMDV inh: inconclusive; MARV entry inh: inconclusive

Results for CCn1cc(C(=O)O)c(=O)c2cc(F)c(N/N=C/c3ccccc3[N+](=O)[O-])cc21 ?
Vaccinia Venus: -15%; VACV mCherry inh: -22%; Lassa entry inh: inconclusive; FMDV inh: 20µM*; MARV entry inh: 12%

How did COC(=O)[C@]1(C)CCC[C@@]2(C)C3CC[C@@]4(C)C[C@]3(CCC21)CC(=O)N4 (stereo not given in full) do in these assays?
Vaccinia Venus: -24%; VACV mCherry inh: inactive; FMDV inh: inconclusive

Results for O=C(Nc1ccc(CN2CCCCC2)cc1)Nc1ccc(Br)cc1Cl ?
Vaccinia Venus: -26%; VACV mCherry inh: -3%; Lassa entry inh: inconclusive; FMDV inh: -10%; MARV entry inh: 10µM*

Results for COc1ccc(N(CC(=O)NCc2ccccc2OC)S(=O)(=O)c2ccccc2)cc1 ?
Vaccinia Venus: -19%; VACV mCherry inh: inactive; Lassa entry inh: 5%[46.1 µM]; FMDV inh: -14%; MARV entry inh: 10µM*

Results for CCCCC(=O)OCC(=O)Nc1ccc(C)c(F)c1 ?
Vaccinia Venus: -13%; VACV mCherry inh: -13%; Lassa entry inh: -2%; FMDV inh: -11%; MARV entry inh: 25%[46.1 µM]

How did Nc1ccc2c(c1)C=C/C2=C\c1ccccc1 do in these assays?
Vaccinia Venus: -26%; VACV mCherry inh: -28%

How did O=C(/C=C/c1cccnc1)c1ccc(O)cc1 do in these assays?
Vaccinia Venus: 2%; VACV mCherry inh: inactive; Lassa entry inh: 18%[46.1 µM]; FMDV inh: 0%; MARV entry inh: inconclusive

How did CCOc1ccc(NC(=O)c2ccc(NC(=O)N3CCSc4ncccc43)cc2)cc1 do in these assays?
Vaccinia Venus: -18%; VACV mCherry inh: -23%; Lassa entry inh: 3%[46.1 µM]; FMDV inh: 32µM*

How did Cc1ccc(-n2c(-c3ccccc3)c[n+]3c2CCc2ccccc2-3)c(C)c1 do in these assays?
Vaccinia Venus: inconclusive; VACV mCherry inh: inconclusive; Lassa entry inh: 1µM*; FMDV inh: 2.8µM*; MARV entry inh: inconclusive

How did CC(C)(C)S(=O)N1Cc2cc(C(=O)N3CCOCC3)nc(-c3cccc(Br)c3)c2[C@@H]1CCO (stereo not given in full) do in these assays?
Vaccinia Venus: 12%; VACV mCherry inh: 30%; FMDV inh: -22%

How did CCOC(=O)/C(=C(/C)N)C1CC(=O)NC1=O (stereo not given) do in these assays?
Vaccinia Venus: 2%; VACV mCherry inh: inactive; FMDV inh: inconclusive

What do the screens show for `Oc1ccc(CN2CCCCC2)c2cccnc12`?
Vaccinia Venus: inconclusive; VACV mCherry inh: -34%; Lassa entry inh: -65%; MARV entry inh: inconclusive

Results for CC1(C)CC(=O)C=C(N2CCN(C3=CC(=O)CC(C)(C)C3)CC2)C1 ?
MARV entry inh: 2%

What do the screens show for `Cc1ccccc1NC(=O)c1sc(Cl)nc1C`?
Vaccinia Venus: inconclusive; VACV mCherry inh: 10µM*; Lassa entry inh: 1%; FMDV inh: -2%; MARV entry inh: -4%

What do the screens show for `Cc1ccc(C(=O)NC(Cc2cccc(F)c2)C(=O)O)cc1` (stereo not given)?
Vaccinia Venus: -14%; VACV mCherry inh: -14%; FMDV inh: 10%

Results for CCN(CC)c1ccc(/C=N/NC(=O)c2c(Cl)cnn2C)c(O)c1 ?
Vaccinia Venus: inconclusive; VACV mCherry inh: 1.1µM*; Lassa entry inh: 21µM*; FMDV inh: 21%; MARV entry inh: 1.1µM*

Results for CCCOc1ccc(-c2nnc(-c3cccs3)o2)cc1 ?
Vaccinia Venus: 39%; Lassa entry inh: 2µM*; FMDV inh: 0%; MARV entry inh: -1%[46.1 µM]

Results for COc1cccc(/C=N/Nc2nc(Nc3ccccc3)nc(-n3nc(C)cc3C)n2)c1O ?
Vaccinia Venus: inconclusive; Lassa entry inh: 16µM*; FMDV inh: -23%; MARV entry inh: inconclusive

How did Cc1ccc(C(=O)NCCN2C3=NC[C@@H](Cc4ccccc4)N3C[C@H]2Cc2ccc(O)cc2)cc1Br do in these assays?
Vaccinia Venus: inconclusive; VACV mCherry inh: -13%; FMDV inh: -21%

How did C=CCc1ccccc1OCC(CN1CCCCC1)OC(C)=O (stereo not given) do in these assays?
Vaccinia Venus: -13%; VACV mCherry inh: -14%; Lassa entry inh: 16%; FMDV inh: -5%; MARV entry inh: 2%

What do the screens show for `CCOc1ccccc1Nc1nc(-c2sc(NC(=O)c3ccco3)nc2C)cs1`?
Vaccinia Venus: inconclusive; VACV mCherry inh: inconclusive; FMDV inh: -6%

Results for CCOc1ccc(CCN2C(=O)C(=O)N([C@@H](CC(C)C)CN3CCC[C@H]3CN3C(=O)C(=O)NC[C@@H]3Cc3ccccc3)C[C@@H]2Cc2ccccc2)cc1 ?
Vaccinia Venus: -29%; VACV mCherry inh: inconclusive; FMDV inh: inconclusive

How did Cn1cnc2nc(NCCO)nc(NCc3ccccc3)c21 do in these assays?
Vaccinia Venus: -10%; VACV mCherry inh: -10%; FMDV inh: -14%

Results for COCCCn1c(SCC(=O)Nc2ccc(C)cc2)nc2ccccc2c1=O ?
Vaccinia Venus: 1%; VACV mCherry inh: inactive; Lassa entry inh: 0%; FMDV inh: 1%; MARV entry inh: -14%[46.1 µM]

What do the screens show for `COc1ccc(/C(O)=C2/C(=O)C(=O)N(CCN3CCNCC3)C2c2cccc([N+](=O)[O-])c2)cc1` (stereo not given)?
Vaccinia Venus: -9%; VACV mCherry inh: -7%; Lassa entry inh: 17%; FMDV inh: -13%; MARV entry inh: 14%

Results for CCOC(=O)c1ccc(NC(=O)CN2CCN(C(=O)c3ccco3)CC2)cc1 ?
Vaccinia Venus: -12%; VACV mCherry inh: -8%; Lassa entry inh: -27%; FMDV inh: -21%; MARV entry inh: inconclusive

How did OC1(c2cccnc2)CCN(Cc2ccc3c(c2)CN(Cc2cccc4nccnc24)CCO3)CC1 do in these assays?
Vaccinia Venus: -15%; VACV mCherry inh: -23%; FMDV inh: 0%

What do the screens show for `O=C(NC1CCCCC1)C(c1cccnc1)N(C(=O)CCl)c1ccccc1Cl` (stereo not given)?
Vaccinia Venus: 10µM*; VACV mCherry inh: inconclusive; Lassa entry inh: inconclusive; FMDV inh: -13%; MARV entry inh: inconclusive

How did C#CCOCCOCCOCCNc1nc(N2CCN(C(=O)CCCCCCCCCCNC(=O)[C@H]([C@@H](C)CC)n3cc(CCCCCN)nn3)CC2)nc(N2CCN(C(=O)CCCCCCCCCCNC(=O)[C@@H]([C@H](C)O)n3cc(C)nn3)CC2)n1 do in these assays?
Vaccinia Venus: 11µM*; VACV mCherry inh: inconclusive; FMDV inh: inconclusive

How did CCc1nc2ccc(C(=O)NCCCn3ccnc3)cn2c1N(C)CCCc1ccccc1 do in these assays?
Vaccinia Venus: -4%; VACV mCherry inh: 15%; FMDV inh: -3%

Results for COc1ccc(CN(C)C(=O)c2cccc(NC(=O)CC3SC(N4CCCCC4)=NC3=O)c2)c(OC)c1 (stereo not given) ?
Vaccinia Venus: -22%; VACV mCherry inh: inconclusive; Lassa entry inh: 7.1µM*; FMDV inh: 20µM*; MARV entry inh: 10µM*

What do the screens show for `Cc1ccc(C(=O)c2cn(Cc3cc(C)ccc3C)c3nc(C)ccc3c2=O)cc1`?
Vaccinia Venus: -18%; VACV mCherry inh: -6%; Lassa entry inh: inconclusive; FMDV inh: -29%; MARV entry inh: 7.1µM*

Results for CCOc1ccccc1NC(=O)COC(=O)/C=C/c1ccc(OC)c(OC)c1 ?
Vaccinia Venus: -16%; VACV mCherry inh: -18%; Lassa entry inh: -22%; FMDV inh: 18µM*; MARV entry inh: inconclusive

How did CCOC(=O)CNC(=O)CSc1ncnc2c1cnn2-c1ccc(OC)cc1 do in these assays?
Vaccinia Venus: -23%; Lassa entry inh: inconclusive; FMDV inh: 0%; MARV entry inh: 11µM*

Results for FC(F)(F)c1cc(CCN2CCNC[C@@H]2Cc2ccccc2)cc(C(F)(F)F)c1 ?
Vaccinia Venus: 11µM*; VACV mCherry inh: 13µM*; FMDV inh: -21%
